Compound activity as filed in PubChem.
H9c2 TAG inh: inhibitors of triacylglycerol accumulation; H9c2 cells, Nile Red lipid (TAG) fluorescence; cells loaded with 200 µM oleic acid; inhibition, % at 12.5 µM; actives 0.66% (n = 230,000); AID 651582;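 active means pattern-corrected inhibition of lipid staining of at least 50% with the nuclear-stain viability signal not falling by more than 50%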;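 further: 0% = DMSO wells and 100% = triacsin C control wells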
CHT block: inhibits the human high affinity choline transporter. Q9GZV3. CHT-expressing cells, membrane potential dye, choline response; hits give low values. B-score at 10 µM. actives 0.86% (n = 310,000). AID 488975;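 active means B-score over 3 SD under the library average, and starting fluorescence ratio not unusually high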;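 further: choline stimulus applied at its EC90 after an EC20 pre-addition; B-score computed on integrated fluorescence ratio after choline addition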
Target sequence (Q9GZV3 whole entry, looked up): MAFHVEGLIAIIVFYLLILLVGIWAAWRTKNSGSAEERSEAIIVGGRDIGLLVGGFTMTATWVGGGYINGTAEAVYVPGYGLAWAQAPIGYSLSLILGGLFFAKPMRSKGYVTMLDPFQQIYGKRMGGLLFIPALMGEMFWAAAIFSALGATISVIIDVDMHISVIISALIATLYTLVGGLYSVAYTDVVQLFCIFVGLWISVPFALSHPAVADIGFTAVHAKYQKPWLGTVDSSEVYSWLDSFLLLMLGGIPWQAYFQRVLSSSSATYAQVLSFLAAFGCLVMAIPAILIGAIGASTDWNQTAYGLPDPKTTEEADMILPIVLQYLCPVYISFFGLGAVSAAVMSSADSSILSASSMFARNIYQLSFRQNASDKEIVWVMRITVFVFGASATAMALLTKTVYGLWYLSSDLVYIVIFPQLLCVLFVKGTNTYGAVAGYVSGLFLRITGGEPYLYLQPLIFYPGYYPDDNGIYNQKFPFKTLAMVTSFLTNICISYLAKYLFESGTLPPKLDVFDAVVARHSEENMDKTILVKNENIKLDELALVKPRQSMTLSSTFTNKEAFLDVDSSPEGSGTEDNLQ
MIN6 prolif: MIN6 beta-cell proliferation induction | MIN6 cells proliferation, ATPlite luminescence, 48 h; cells starved in 0.2% serum; 100% = growth in 10% serum | proliferation, % at 10 µM | actives 0.29% (n = 330,000);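 active means compounds whose signal lies at least 3.5 SD above the mean of all wells on their plate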;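 further: 0% = DMSO-treated cells in low-serum medium and 100% = 10% serum control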
CHT PAM: human CHT allosteric activation | Q9GZV3 | CHT-expressing cells, membrane potential dye, choline EC20; hits give high values; LV-AA mutant CHT in HEK293 cells | B-score at 10 µM | actives 0.49% (n = 310,000);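 active means initial fluorescence not abnormally high and integrated response B-score, plate-corrected, over 3 SD above library mean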
CHT inh conf: confirmation of human choline transporter CHT inhibitors; actives 70% (n = 2,400); CHT activity remaining % of control (hits give low values), % at 10 µM; CHT-expressing cells, choline membrane potential dye; LV-to-AA substituted CHT, HEK293 cells; shares compounds with CHT block;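 active means choline transporter activity left, mean of duplicates at 10 µM, below buffer-only control mean minus 3 SD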;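 further: depolarization triggered by choline at its EC90 following an EC20 pre-addition; 0% = hemicholinium-3 full block and 100% = buffer-only control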
HEK293 CHT ctr: activity in parental HEK293 cells lacking CHT | membrane potential ratio readout (active if shifted either direction beyond buffer ±3SD; no single direction) at 10 µM | actives 4% (n = 2,400) | shares compounds with CHT block | membrane potential dye, choline response; active = decrease or increase beyond buffer ±3SD;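 further: parental cells lack the transporter so any hit is non-specific; ratio is peak minus trough fluorescence over baseline after EC90 choline challenge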
* = called active by the depositor; i = inactive; x = no result given. Hits are enriched below; roughly 1.7% of the tested compounds scored in any of these assays.

SMILES | H9c2 TAG inh | CHT block | MIN6 prolif | CHT PAM | CHT inh conf | HEK293 CHT ctr
CCCOc1ccccc1OCC(=O)Nc1cccc(S(=O)(=O)NC2=NCCC2)c1 | -3 | x | 2 | x | x | x
Cc1c(Cl)cccc1NC(=O)N1CCN(C(=O)c2ccco2)CC1 | 14 | i | 1 | i | x | x
Cc1ccnc(NC(=O)CN(C)S(=O)(=O)c2cccc3nsnc23)c1 | -2 | i | -1 | i | x | x
Cc1ccccc1CNS(=O)(=O)c1ccc2c(c1)OCCO2 | x | -5.8* | -2 | i | 64%* | i
CC(=O)C1=C(O)C=C(c2ccco2)CC1c1ccco1 (centres undefined) | 4 | -5.1* | -3 | i | i | i
Cc1cccc(CC(Cc2nc3ccccc3[nH]2)c2nc3ccccc3[nH]2)c1 (centres undefined) | 3 | -9* | -5 | i | 59%* | i
COc1ccc(C(=O)NNC(=O)C(=O)NC2CCCCC2)cc1 | x | i | -2 | i | x | x
COc1cc(C(=O)NC(=S)NNC(=O)[C@H]2C[C@@H]2c2ccccc2)cc(OC)c1OC | 11 | -5.9* | -3 | i | 48%* | i
Cc1occc1-c1nnc(SCC(=O)Nc2nccs2)n1CCc1ccccc1 | x | -6.5* | -1 | i | i | i
OC[C@@H]1CN(Cc2ccco2)C[C@H](n2cnc3c(NC4CC4)ncnc32)O1 | 3 | x | x | x | x | x
CCCCC(Br)C(=O)Nc1ccc(S(=O)(=O)Nc2cc(C)nc(C)n2)cc1 (centres undefined) | x | -5.8* | 0 | i | 15%* | i
COc1cccc(CNC(=O)CCC2CCCN(c3cc(C)nc(N4CCCC4)n3)C2)c1 (centres undefined) | 12 | i | 4 | i | x | x
Cc1ccc[n+](CC(=O)c2ccc(-c3ccccc3)cc2)c1 | x | -11* | 0 | i | i | i
CCOc1ccc(NC(=O)CNC(=O)c2cccs2)cc1 | -1 | i | 0 | i | x | x
COc1ccc(C(=O)N2CCC(C)(C(=O)NS(=O)(=O)C3CC3)C2)c(OC)c1 (centres undefined) | 1 | x | x | x | x | x
Cc1ccc(NC(=S)Nc2ccc3[nH]c(=O)[nH]c3c2)cc1C | -1 | -6.9* | -5 | i | 63%* | i
O=C(CSCc1cnn(-c2ccccc2)c1-n1cccc1)NCc1cccs1 | -12 | -6.5* | 0 | i | i | i
c1ccc(Sc2ncnc3ccccc23)cc1 | -1 | -5* | 4 | i | i | i
Cc1ncoc1C(=O)Nc1ccc(Oc2ccccc2)cc1 | x | -6* | -2 | i | 57%* | i
O=C(OCc1nc2ccsc2c(=O)[nH]1)c1ccco1 | -3 | i | 1 | i | x | x
Cc1onc(-c2ccccc2)c1C(=O)OCCOc1cccc(Cl)c1 | 1 | i | -4 | i | x | x
CCOC(=O)CC1=CCc2c1ccc(OC)c2OC | -6 | x | x | x | x | x
COc1ccccc1CN1C(=O)[C@@H]2C(CCC(N)=O)NC3(C(=O)Nc4c3ccc(Cl)c4C)[C@@H]2C1=O (some centres undefined) | 16 | -6.1* | -3 | i | 61%* | i
C/C(Cl)=C\Cn1c(O)c(N=O)c2ccccc21 | -8 | -7.1* | 7 | i | 51%* | i
CN(C)CCOC(=O)Cc1ccc(Cl)cc1 | -10 | -10* | 5 | i | 63%* | i
O=C(CSCc1ccc(Cl)cc1)Nc1ccc(S(=O)(=O)N2CCOCC2)cc1 | -1 | i | 0 | i | x | x
COc1cc(C(=O)OCC2CC(c3ccccc3)=NO2)cc(OC)c1OC (centres undefined) | -7 | i | -1 | i | i | i
Cc1occc1C(=O)NNC(=O)Nc1ccc([N+](=O)[O-])cc1 | -27 | i | 1 | i | x | x
CC[N+]1(CC)CC2=Cc3c(ccc4ccccc34)CC2C1 (centres undefined) | x | -6.4* | -3 | i | 46%* | i
